Drawing on PubChem BioAssay (Tox21), this text covers Potency, viability change, negative = cytotoxic and activity change, negative = cytotoxicity for 60 molecules.

Assay [1] can be described thus: cAMP Responsive Elements (CRE) small molecule antagonists, cell-based qHTS assay: qHTS cell viability counter screen (AID 2060913). Note: nearly all actives have a fitted effect of over 40% in size. To be noted: CRE-bla HEK293T viability, CellTiter-Glo luminescence, 5 h; series mostly up to 92.4 µM. In short, it runs like this: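 CRE-bla HEK293T cells (2,000/well, 18 h) given compound plus NKH477 0.25 uM final for 3 h at 37C; viability counter-screen by CellTiter-Glo luminescence in same wells after 30 min.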

Assay [2] can be described thus: cAMP Responsive Elements (CRE) small molecule agonists, cell-based qHTS assay: qHTS cell viability counter screen (AID 2060914). Note: nearly all actives have a fitted effect of over 50% in size. To be noted: CRE-bla HEK293T viability, CellTiter-Glo luminescence, 5 h; series mostly up to 92.4 µM. In short, it runs like this: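 Luminescence read-out (CellTiter-Glo, 30 min RT) of ATP-based viability in CRE-bla HEK 293T cells, run in the same wells as the β-lactamase reporter assay after 3 h compound treatment at 37 °C.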

Records with an inconclusive call do not appear. A number with no mark means an inactive call. Active and inactive are the calls of the source. Calls come from the whole dose curve; as a rule, active = well fitted cell-killing curve with a large enough effect in the repeat runs; inconclusive = weak or mixed curves, or effect the other way; inactive = flat fitted curve, though single readings scatter.
% is set by controls: 0 for no effect and ±100 for the full control effect.

On to `O=c1n(CC2CO2)c(=O)n(CC2CO2)c(=O)n1CC1CO1` (stereo not given), for which the Potency entry in assay [1] and in assay [2] was “inactive” each time.

For the molecule `Cc1ccc([N+](=O)[O-])cc1S(=O)(=O)O`, the Potency entry in assay [1] and in assay [2] was “inactive” each time.

In the case of `O=C(OCc1ccccc1)C(=O)OCc1ccccc1`, the Potency entry in assay [1] and in assay [2] was “inactive” throughout.

`CCC(C)N(C)C(=O)c1cc2ccccc2c(-c2ccccc2Cl)n1` (stereo not given): the Potency result in assay [1] and in assay [2] was “inactive” each time.

As to `OCCOc1cccc(OCCO)c1`, the Potency entry in assay [1] and in assay [2] was “inactive” in each case.

Consider `O=C(O)CCc1nc2ccccc2[nH]1`, for which the Potency result in assay [1] and in assay [2] was “inactive” in each case.

As for `CCCC(=O)OCc1ccccc1`, the Potency entry in assay [1] and in assay [2] was “inactive” in each case.

Take `CN(C)c1ccc(C(=N)c2ccc(N(C)C)cc2)cc1`: the Potency result in assay [1] and in assay [2] was “inactive” each time.

With `O=P(c1ccccc1)(c1ccccc1)c1ccccc1`, the Potency entry in assay [1] and in assay [2] was “inactive” each time.

Take `O=[Si]=O`: the Potency entry in assay [1] and in assay [2] was “inactive” throughout.

In the case of `Cc1ccccc1S`, the Potency result in assay [1] and in assay [2] was “inactive” in each case.

Consider `Nc1cc(C(F)(F)F)ccc1S`, for which the Potency entry in assay [1] and in assay [2] was “inactive” each time.

On to `CC1(C)[C@H]2CC[C@]1(C)[C@H](O)C2`, for which the Potency result in assay [1] and in assay [2] was “inactive” in each case.

For `C[C@]12CC[C@@H]3c4ccc(O)cc4CC[C@H]3[C@@H]1CC[C@H]2O`, the Potency result in assay [1] and in assay [2] was “inactive” in each case.

For the molecule `CCC(COC(=O)CCS)(COC(=O)CCS)COC(=O)CCS`, the Potency result in assay [1] and in assay [2] was “inactive” each time.

With `CCC(Cl)CCC(Cl)C(Cl)CC(Cl)C(Cl)C(Cl)CCl` (stereo not given), the Potency result in assay [1] and in assay [2] was “inactive” throughout.

Regarding `COC(=O)c1sccc1S(N)(=O)=O`, the Potency result in assay [1] and in assay [2] was “inactive” throughout.

`c1ccc(B(c2ccccc2)c2ccccc2)cc1`: the Potency result in assay [1] and in assay [2] was “inactive” in each case.

Regarding `C[C@H]1[C@H]2CC[C@H]3[C@@H]4CC=C5C[C@@H](N(C)C)CC[C@]5(C)[C@H]4CC[C@]23CN1C`, the Potency entry in assay [1] and in assay [2] was “inactive” in each case.

On to `O=C(CN1CCN(Cc2ccc3c(c2)OCO3)CC1)N1c2ccccc2Sc2ccccc21`, for which the Potency entry in assay [1] and in assay [2] was “inactive” throughout.

Consider `OC1CCCCC1`, for which the Potency result in assay [1] and in assay [2] was “inactive” in each case.

As for `CCCCCC(=O)CC`, the Potency result in assay [1] and in assay [2] was “inactive” throughout.

For the molecule `O=C1C=CCCC1`, the Potency entry in assay [1] and in assay [2] was “inactive” throughout.

For `O=C1NC(c2ccccc2)(c2ccccc2)C(=O)N1COP(=O)(O)O`, the Potency result in assay [1] and in assay [2] was “inactive” throughout.

For `C=CC(OCC)OCC`, the Potency entry in assay [1] and in assay [2] was “inactive” in each case.

Consider `C=CC(C)(CCC=C(C)C)OC(=O)/C=C/c1ccccc1` (stereo not given), for which the Potency result in assay [1] and in assay [2] was “inactive” throughout.

In the case of `CCCCCCCCCC/C=C/C#N`, the Potency entry in assay [1] and in assay [2] was “inactive” each time.

In the case of `c1ccc2c(c1)c1cccc3ccc4cccc2c4c31`, the Potency entry in assay [1] and in assay [2] was “inactive” throughout.

Turning to `CC/C(C)=N\O[Si](C)(O/N=C(\C)CC)O/N=C(\C)CC`, the Potency result in assay [1] and in assay [2] was “inactive” each time.

Take `COc1c2ccoc2cc2oc(=O)ccc12`: the Potency result in assay [1] and in assay [2] was “inactive” each time.

As for `CCCCNC(=O)NS(=O)(=O)c1ccc(C)cc1`, the Potency result in assay [1] and in assay [2] was “inactive” throughout.

On to `Nc1ncn([C@@H]2O[C@H](CO)[C@@H](O)[C@H]2O)c(=O)n1`, for which the Potency entry in assay [1] and in assay [2] was “inactive” each time.

On to `CCCCCCCCCCCCCC=O`, for which the viability change, negative = cytotoxic in assay [1] is -4.53% [at 8.39 µM]. In assay [2], the activity change, negative = cytotoxicity was 15.9% [at 8.39 µM].

Consider `O=C1CCC(=O)N1`, for which the Potency entry in assay [1] and in assay [2] was “inactive” in each case.

For the molecule `N[C@@H]1CONC1=O`, the Potency result in assay [1] and in assay [2] was “inactive” each time.

With `Cc1ccc(C(C)(C)C)cc1`, the Potency entry in assay [1] and in assay [2] was “inactive” in each case.

Regarding `Cc1cc2c(s1)Nc1ccccc1N=C2N1CCN(C)CC1`, the Potency result in assay [1] and in assay [2] was “inactive” in each case.

`CN1CCC(=C2c3ccccc3CCc3cccnc32)CC1`: the Potency entry in assay [1] and in assay [2] was “inactive” each time.

Regarding `COCC(O)CO` (stereo not given), the Potency result in assay [1] and in assay [2] was “inactive” in each case.

For the molecule `CCOC(CN1CCN(CC(C)C(=O)c2ccccc2)CC1)c1ccccc1` (stereo not given), the viability change, negative = cytotoxic in assay [1] is 1.27% [at 18.9 µM]. The activity change, negative = cytotoxicity in assay [2] is -1.12% [at 18.9 µM].

Regarding `CC(C)c1ccc(S(=O)(=O)O)cc1`, the Potency entry in assay [1] and in assay [2] was “inactive” throughout.

Regarding `FC1(F)C(F)(F)C(F)(F)C2(F)C(F)(C1(F)F)C(F)(F)C(F)(F)C1(F)C(F)(F)C(F)(F)C(F)(F)C(F)(F)C12F` (stereo not given), the Potency result in assay [1] and in assay [2] was “inactive” throughout.

Turning to `Cc1ccc(O)c2ncccc12`, the Potency entry in assay [1] and in assay [2] was “inactive” in each case.

Turning to `CN(C)CC[C@@H](c1ccc(Cl)cc1)c1ccccn1`, the Potency entry in assay [1] and in assay [2] was “inactive” throughout.

Regarding `CCOC(=O)NCCC[Si](OCC)(OCC)OCC`, the Potency result in assay [1] and in assay [2] was “inactive” in each case.

Turning to `CSc1ccc(O)cc1C`, the Potency entry in assay [1] and in assay [2] was “inactive” each time.

On to `COC(=O)c1cccnc1`, for which the Potency entry in assay [1] and in assay [2] was “inactive” in each case.

As to `Cc1ccc(S)cc1`, the Potency entry in assay [1] and in assay [2] was “inactive” each time.

As to `COc1cc2c(N3CCN(C(=O)Nc4ccc(OC(C)C)cc4)CC3)ncnc2cc1OCCCN1CCCCC1`, the Potency entry in assay [1] and in assay [2] was “inactive” throughout.

With `O=c1[nH]nnc2ccccc12`, the Potency entry in assay [1] and in assay [2] was “inactive” throughout.

As for `NC(=O)Nc1ccccc1`, the Potency entry in assay [1] and in assay [2] was “inactive” throughout.

For the molecule `CCNc1nc(NC(C)(C)C)nc(OC)n1`, the Potency entry in assay [1] and in assay [2] was “inactive” each time.

Take `CN1CCc2cccc3c2[C@H]1Cc1ccc(O)c(O)c1-3`: the Potency entry in assay [1] and in assay [2] was “inactive” in each case.

With `CN(C)CCN(C)CCO`, the Potency result in assay [1] and in assay [2] was “inactive” each time.

`S=P(N1CC1)(N1CC1)N1CC1`: the Potency result in assay [1] and in assay [2] was “inactive” each time.

For the molecule `COC(C)(C)CCCC(C)CC=O` (stereo not given), the Potency result in assay [1] and in assay [2] was “inactive” throughout.

As to `Cc1scc2c1N(C(=O)CN1CCN(C)CC1)c1ccccc1NC2=O`, the Potency result in assay [1] and in assay [2] was “inactive” each time.

Turning to `CCC(C)(C)C1CCCCC1OC(C)=O` (stereo not given), the Potency result in assay [1] and in assay [2] was “inactive” throughout.

In the case of `CC(C)O`, the Potency result in assay [1] and in assay [2] was “inactive” each time.

In the case of `CCOC(C)(C)C`, the Potency result in assay [1] and in assay [2] was “inactive” in each case.
